# Test results: the supplement of paper PMC10121225
# Where a name gives a salt, the structure may show the parent alone.
# System: hN + hpA co-culture (H1 iNGN2 human neurons + human primary astrocytes)
# Test: presynaptic density (SYNAPSIN1 puncta per MAP2 neurite area), Z-score vs DMSO controls; higher = more presynaptic puncta (synapse-promoting)
# Conditions: 3 µM; 72 h
# 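Note: immunostained co-cultures imaged by high-content microscopy, Z-score per plate against mean and SD of 0.1% DMSO wells, compounds added on differentiation day 18, analysed day 21.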
row,Compound,presynaptic density (Z-score)
1,C[C@](O)(COc1ccc(C#N)cc1)C(=O)Nc1ccc(C#N)c(C(F)(F)F)c1,-0.892
2,Cc1cc(SCc2sc(-c3ccc(C(F)(F)F)c(F)c3)nc2C)ccc1OCC(=O)O,0.227
3,N[C@@H]1C[C@H]1c1ccccc1 [Tranylcypromine (2-PCPA) HCl],0.259
4,O=C(O[C@H]1C[C@H]2CC[C@@H](C1)[N+]21CCCC1)C(O)(c1ccccc1)c1ccccc1 [Trospium chloride],-0.748
5,CC(=O)O[C@H]1C[C@@H]2CC[C@@H]3[C@H](CC[C@@]4(C)[C@H]3C[C@H]([N+]3(C)CCCCC3)[C@@H]4OC(C)=O)[C@@]2(C)C[C@@H]1[N+]1(C)CCCCC1 [Pancuronium dibromide],-0.361
6,Cc1cc2c(C(C)C)c(O)c(O)c(C=O)c2c(O)c1-c1c(C)cc2c(C(C)C)c(O)c(O)c(C=O)c2c1O,-4.31
7,Cn1cc(C2=C(c3cn(C4CCN(Cc5ccccn5)CC4)c4ccccc34)C(=O)NC2=O)c2ccccc21 [Enzastaurin],0.0046
8,C[C@@]12N[C@@H](Cc3ccccc31)c1ccccc12 [(-)-MK 801 maleate],-0.122
9,O=C(O)CNC(=O)c1c(O)c2ccccc2n(Cc2ccccc2)c1=O,0.0398
10,C=C1C[C@@H]2[C@H](CC[C@]3(C)C(=O)CC[C@@H]23)[C@@]2(C)C=CC(=O)C=C12 [Exemestane],0.646
11,CCc1c(C(=O)C(N)=O)c2c(OCC(=O)O)cccc2n1Cc1ccccc1,0.584
12,"CN1CCc2cc3c(cc2C1C1OC(=O)c2c1ccc1c2OCO1)OCO3 (single isomer, unassigned; (+)) [(+)-Bicuculline]",-0.322
